Compounds without any hit were thinned out: in the full panel of roughly 83,000, 20% have a hit.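 In brief: 96-well plates, 48 h treatment, single concentration, percent growth endpoint.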 Values without a mark were called inactive. Activity calls are given as the source filed them. How the source made its calls: active means growth percent below 10; inactive means the rest.
System: CAKI-1 renal
Assay: NCI-60 one-dose screen, 48 h (100 = growth as untreated, 0 = no growth, -100 = all killed)
Details: 10 µM unless noted

Structure (SMILES) | growth
C=C(C=O)[C@@H]1CC[C@]2(C)[C@H](CC=C3[C@H]4[C@@H](C)[C@H](C)CC[C@]4(C(=O)OC)CC[C@]32C)[C@@]1(C)CCC#N | 3.89% (active)
COc1ccc([C@@H]2c3[nH]c4ccccc4c3C[C@H]3C(=O)N(C4CCN(CC5CCCCC5)CC4)CC(=O)N23)c(OC)c1 | 44.7%
c1ccc(C(c2nc3ncncc3[nH]2)N2CSc3nc4ncncc4n3C2)cc1 (stereo unspecified) | 41%
Cc1occc1-c1nc2s/c(=C/c3ccc(-c4cc(C(F)(F)F)ccc4Cl)o3)c(=O)n2n1 | 89.2%
CNCc1cccc2c1OCCCCCCC(C)(O)CC(C)(C)S(=O)(=O)c1ccc(cc1)-c1cnc(N)c(n1)C(=O)N2 (stereo unspecified) | 17.6%
CS(=O)(=O)c1ncc(-c2ccccc2)cn1 | 107%
CCOC(=O)c1c(N)c(C#N)cn1-c1cc(OC)c(OC)c(OC)c1 | 91.8%
CCCCCc1ccc(S(=O)(=O)Nc2cc(-c3csc(NC(=O)CN4CCN(C)CC4)n3)ccc2OC)cc1 | -15.5% (active)
Cc1nc2ncc(-c3ccc4ncnc(NCc5ccccc5)c4c3)cc2[nH]1 | 19.3%
C=C(C=O)[C@@H]1CC[C@]2(COC(C)=O)CC[C@]3(C)C(CC[C@@H]4[C@@]5(C)CC[C@H](OC(C)=O)C(C)(C)[C@@H]5CC[C@]43C)[C@@H]12 (stereo partly specified) | -14.9% (active)
Cc1ccc(S(=O)(=O)N(CC[C@@H]2C[C@H]2c2cc3ccccc3o2)S(=O)(=O)c2ccc(C)cc2)cc1 | 86%
COC(=O)c1ccc(NC2=C/C(=N/S(=O)(=O)c3ccc(C(=O)O)cc3)c3ccccc3C2=O)cc1 | 20.4%
O=C(CCn1c[n+](CC(=O)c2ccc(F)cc2)c2ccccc21)Nc1cccc2cccnc12 | 99.9%
CC1(C)CC[C@]2(C(=O)O)CC[C@]3(C)C(=CC[C@@H]4[C@@]5(C)CC/C(=N\OCCC#N)C(C)(C)[C@@H]5CC[C@]43C)[C@@H]2C1 | 59.7%
COc1ccc([C@@H]2[C@@H](O)C(=O)N2c2cc(OC)c(OC)c(OC)c2)cc1F | 30.3%
CCOC(=O)c1c(Nc2ccccc2)nn2c(-c3ccccc3)ccnc12 | 88.7%
Cc1cc(C)c2sc(=O)n(Cc3nnc(SCCC(=O)O)o3)c2n1 | 89.5%
C=CCn1c(SCC(=O)Nc2ccc(C(=O)/C=C/c3cccc([N+](=O)[O-])c3)cc2)nnc1-c1c[nH]c2ccccc12 | 87.1%

Structure (SMILES) | growth
Cc1ccc(NC(=O)N[C@@H](Cc2cc(F)cc(F)c2)C(=O)NC2C(=O)N3C[C@H](O)C[C@H]3C(=O)N3CCCC[C@H]3C(=O)N[C@@H](CO)C(=O)N3C[C@H](C)C[C@H]3C(=O)O[C@H]2C)c(F)c1 (stereo partly specified) | 82.9%
C#C[C@]1(O)CC[C@H]2[C@@H]3CC=C4c5sc(-c6ccc7c(c6)OCO7)nc5CC[C@]4(C)[C@H]3CC[C@@]21C | 44.4%
CCCCCc1ccc(S(=O)(=O)Nc2cccc(-c3csc(NC(=O)CN4CCN(C)CC4)n3)c2)cc1 | 78.5%
CCCn1cnc2c(c1=N)C(c1ccc(F)cc1)c1sc3c(CC)cccc3c1O2 (stereo unspecified) | 20.7%
COc1cccc(O)c1/C=C(/C)c1ccc2c(OC)cccc2[o+]1 | 90.3%
NS(=O)(=O)c1ccc(-n2cc(CN3CCCCC3)nn2)cc1 | 92.6%
O=S(=O)(NCCNc1nccc(-n2cnc3ccccc32)n1)c1ccc(Cl)cc1 | 87.4%
COC(=O)C1(C)CCC[C@]2(C)[C@H]3C[C@H]4C(C(C)C)=C[C@]3(CC[C@@H]12)[C@H]1[C@@H]4[C@@H](OC(=O)c2ccco2)CC[C@@H]1OC(=O)c1ccco1 (stereo partly specified) | 95.8%
CCCn1cnc2c(c1=N)C(c1ccc(OC)cc1)c1sc3c(C)cccc3c1O2 (stereo unspecified) | 25.8%
COc1cc(-c2nn(C(C)(C)C)cc2-c2ccnc(NCCCNS(=O)(=O)c3cccc(F)c3)n2)ccc1Cl | 25.7%
CC1(C)CC[C@]2(CN)CC[C@]3(C)C(=CC[C@@H]4[C@@]5(C)CCCNC(C)(C)[C@@H]5CC[C@]43C)[C@H]2C1 | 93.2%
NC(=O)c1cccc(C#CCNC[C@H]2C[C@@H](n3ccc4c(Cl)ncnc43)[C@H](O)[C@@H]2O)c1 | 94.4%
NC(N)=Nc1ccc(Oc2cccc(Nc3cccc(C(F)(F)F)c3)c2)cn1 | 27.2%
O=C(CSc1nc2ccccc2c(=O)n1-c1ccccc1)Nc1cccc(C(=O)/C=C/c2ccccc2)c1 | 86%
COc1ccc(/C(N)=N/C(N)=N/c2nc3ccccc3s2)cc1 | 40%
Cc1cccc(/C=C/C(=O)Nc2ncc(Cc3cccc(C)c3)s2)c1 | 25.3%
O=C(c1ccc(O)cc1)[C@@H]1CN[C@@]2(C(=O)Nc3ccccc32)[C@H]1c1ccc(F)cc1 | 106%
Nc1nc(Nc2ccccc2SSc2ccccc2Nc2nc(N)nc(-c3ccc4ccccc4c3)n2)nc(-c2ccc3ccccc3c2)n1 | 35%

— PubChem BioAssay (NCI)
